A selection: hits, their analogues and other compounds. The true share with any hit is near 11%.
HEK cytotox – HEK 293 cell cytotoxicity; actives 6.6% (n = 94,000); HEK 293 viability, ATP luminescence (CellTiter-Glo), 48-72 h; Potency, µM (top dose mostly 115 µM), without a hit: top-dose activity change, negative = cytotoxicity, most hits filed as inhibitors; AID 1345083; note: nearly all actives have a fitted effect of over 60% in size
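HEK 293 cells at 250 cells/well were exposed to compounds by pintool transfer for 48 or 72 hr at 37 degree Celsius, 5% CO2. Viability was read as ATP-coupled luminescence with CellTiter-Glo after 10 min at room temperature.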
Luciferase inh – Photinus pyralis luciferase inhibition. purified P. pyralis luciferase, luminescence, biochemical. actives 2.5% (n = 76,000). Potency, µM (doses to about 115 µM), hits mostly inhibitors. P08659; note: nearly all actives have a fitted effect of over 65% in size
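Purified P. pyralis luciferase (10nM final) in 50mM Tris acetate pH 7.5, 10mM Mg acetate, 0.01% Tween-20, 0.05% BSA with 10uM D-luciferin and 10uM ATP. Compounds titrated qHTS. Luminescence imaged on CCD.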
hNpr1 antagonist – human Npr1 receptor antagonism; P16066; HEK293 hNpr1 GloSensor cGMP, ANP-stimulated luminescence; Potency, µM (top dose mostly 46.3 µM), for the others: at the highest dose activity change, negative = inhibition, actives largely listed as inhibitors; actives 1.6% (n = 76,000); calls by dose curve; note: nearly all actives have a fitted effect of over 60% in size
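Compound pre-incubated 30 min at room temperature on GloSensor-loaded HEK293 cells stably carrying hNpr1 and the pGS-40F cGMP biosensor. Stimulation uses hNppA at 0.1 nM final; luminescence is taken at baseline and 20 min post-agonist.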
3T3 cytotox – NIH 3T3 cell cytotoxicity; actives 4.3% (n = 94,000); NIH 3T3 viability, CellTiter-Glo ATP luminescence, 48-72 h; Potency, µM (top dose mostly 96.7 µM), inactives show top-dose activity change, negative = cytotoxicity, actives largely listed as inhibitors; note: nearly all actives have a fitted effect of over 55% in size
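Mouse fibroblast NIH 3T3 cells, 400 per well, received compound via pintool and were incubated for 48 or 72 hr prior to CellTiter-Glo ATP luminescence measurement.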
Starred values were filed as active, the others as inactive; i = inactive; ? = inconclusive; . = no result given; [ ] = dose if it differs, or a comment. Unless noted, calls come from the whole dose curve; as a rule, active = well fitted curve in the direction sought with a large enough effect; inconclusive = small, poorly fitted or top-dose-only effect, or another doubt; inactive = no such curve, though single readings can be large; an effect the other way counts as inactive or inconclusive. % is set by controls: 0 for no effect and ±100 for the full control effect; potency is the fitted concentration of half-maximal effect.

SMILES	HEK cytotox	Luciferase inh	hNpr1 antagonist	3T3 cytotox
CC(C)(C)c1ccc(-c2cn(C[C@H]3CC4CCN3C[C@@H]4C(=O)N3CCOCC3)nn2)cc1 (stereo not given in full)	-15.3%	?	-1.3%	-23.8%
Cc1nc(-c2cccs2)cc([C@H]2CN3CC[C@H]2C[C@@H]3COC(=O)NC2CCCCC2)n1	44.7µM*	i	2.4%	44.7µM*
Cc1nc(-c2cccs2)cc([C@H]2CN3CC[C@H]2C[C@@H]3CNC(=O)C(C)(C)C)n1	?	i	-8.1%[70.6 µM]	?
Cc1nc(-c2ccccc2Br)cc([C@H]2CN3CC[C@H]2C[C@@H]3CNS(=O)(=O)c2cccs2)n1	79.4µM*	i	4.0%	79.4µM*
COc1cc([C@@H]2c3cc4c(cc3[C@H](O)[C@@H](CO)[C@@H]2C(=O)N2CCCC2)OCO4)cc(OC)c1OC	?	i	0.8%	?
COc1ccc(C(=O)NC[C@H]2C[C@@H]3CCN2C[C@@H]3c2cc(-c3ccc(F)cc3)nn2C)cc1	?	i	-0.2%	?
CC[C@H]1CN2CC[C@H]1C[C@@H]2CNC(=O)c1cccc(F)c1	?	i	3.8%[70.6 µM]	-23.4%[230 µM]
Cn1nc(-c2ccccc2)cc1[C@H]1CN2CC[C@H]1C[C@@H]2CNC(=O)Nc1cccc(C#N)c1	-27.7%	i	4.7%	-21.0%
COc1ccc(-c2cc([C@H]3CN4CC[C@H]3C[C@@H]4CNC(=O)c3ccc(C(C)(C)C)cc3)n(C)n2)cc1OC	20µM*	i	0.8%	?
COC[C@H]1CCCN1C[C@H]1CN2CC[C@H]1C[C@@H]2CN	i	i	1.1%[70.6 µM]	2.9%[174 µM]
COc1ccc2c(c1)C1(CCN(S(=O)(=O)c3ccc(Cl)cc3)C1)C(=O)N2C (stereo not given)	50.1µM*	i	-13.7%	-28.6%
CCOC(=O)[C@@H]1[C@H]2c3ccccc3N(CCOC)C(=O)[C@H]2N(C(=O)C2CCC2)[C@@H]1c1ccccc1	50.1µM*	.	.	?
CC(C)NC(=O)NC[C@H]1C[C@@H]2CCN1C[C@@H]2c1cc(-c2ccc3ccccc3c2)nn1C	22.4µM*	i	2.3%[70.6 µM]	28.2µM*
Cc1cc(C(=O)N2[C@H]3CC[C@@H]2c2cnc(-c4ccccc4)nc2C3)n[nH]1	?	.	.	-30.1%
CCCNC(=O)OC[C@H]1C[C@@H]2CCN1C[C@@H]2c1cc(-c2ccc(F)cc2)nn1C	?	i	-8.9%[70.6 µM]	?
COc1ccc2c(c1)C1(CCN(C(=O)COc3ccc(Cl)cc3)C1)C(=O)N2C (stereo not given)	-21.1%	28.2µM*	-18.8%	?
COc1cc2c(cc1CCc1ccccc1)N(C(=O)c1ccn(C)n1)CC21CCN(C(C)=O)CC1	?	i	-0.4%	?
Cc1nc(-c2cccs2)cc([C@H]2CN3CC[C@H]2C[C@@H]3CNS(=O)(=O)c2ccccc2)n1	28.2µM*	i	-8.1%	20µM*
CC(C)NC(=O)OC[C@H]1C[C@@H]2CCN1C[C@@H]2c1cc(-c2ccc3ccccc3c2)nn1C	28.2µM*	39.8µM*	-25.3%[70.6 µM]	28.2µM*
O=C(CN1CCCC1=O)NCc1ccccc1C(F)(F)F	8.8%	i	-2.2%	4.2%
O=C(Cc1cccc(Cl)c1)N1CCCN(CCn2nc3n(c2=O)CCCC3)CC1	4.3%	.	.	i
CN1CCN(Cc2cccc(OC(F)F)c2)CC1CCO (stereo not given)	i	i	-0.1%	-0.9%
COc1ccc(NC(=O)NC[C@H]2C[C@@H]3CCN2C[C@@H]3c2cc(-c3ccccc3)nn2C)cc1	28.2µM*	i	-6.2%	?
C#C[C@H]1CN2CC[C@H]1C[C@@H]2COC(=O)Nc1ccc(C(C)(C)C)cc1	?	i	-0.8%[70.6 µM]	79.4µM*
O=C1NCCCCCCN(Cc2ccccn2)[C@H]2CCC[C@@H]12	?	i	-5.6%	?
SMILES	HEK cytotox	Luciferase inh	hNpr1 antagonist	3T3 cytotox
CN1CCc2c([nH]c3ccccc23)C12CCNCC2	89.1µM*	i	-0.6%	?
COc1ccccc1-c1cc([C@H]2CN3CC[C@H]2C[C@@H]3COC(=O)Nc2cccc(C(C)=O)c2)nc(C)n1	89.1µM*	i	-11.2%	?
FC(F)(F)CN1C2CCC1CN(c1ncnc3sc(Cl)nc13)C2	-17.0%	.	.	?
CCOC(=O)[C@H]1CN(C(=O)c2ccc(F)cc2)[C@]2(C)C(=O)N(CCOC)c3ccccc3[C@H]12	-16.3%[57.5 µM]	.	.	?
Cn1nc(-c2cccs2)cc1[C@H]1CN2CC[C@H]1C[C@@H]2COC(=O)Nc1cccc(C(F)(F)F)c1	-0.1%	i	1.5%	-2.9%
C=CCN1C[C@@H]2CN(S(=O)(=O)c3cccnc3)C[C@]2(C(=O)O)C1	1.2%	i	-0.7%	1.2%
Cc1ccsc1C(=O)N1CCC2(CC1)NCc1ccccc1-n1ccnc12	-16.7%	i	-9.0%	28.2µM*
COc1ccc(OC)c(S(=O)(=O)NC[C@H]2C[C@@H]3CCN2C[C@@H]3c2cc(-c3ccc(F)cc3)nn2C)c1	28.2µM*	i	-19.8%	?
Cn1nc(-c2ccc(F)cc2)cc1[C@H]1CN2CC[C@H]1C[C@@H]2CNC(=O)c1cccs1	44.7µM*	i	-19.0%[70.6 µM]	56.2µM*
COc1cc2c(cc1OC1CCCC1)NC(=O)C21CCN(Cc2cccnc2)CC1	100µM*	i	-7.8%[70.6 µM]	?
N#Cc1ccc(C(=O)N2C[C@@H]3C[C@H](C2)c2c(-c4cccs4)ccc(=O)n2C3)cc1	-27.7%[172 µM]	i	3.3%[70.6 µM]	-19.6%[174 µM]
O=C(Nc1ccccc1)Nc1ccc2n(c1=O)C[C@H]1C[C@@H]2CN(C(=O)c2cccs2)C1	?	5.62µM*	-1.5%[70.6 µM]	?
O=C(O)c1cn(C2CCCCCC2)nn1	-4.6%	i	0.7%	-19.9%
Cc1ccc(CN2C[C@@H]3C(C(N)=O)=NO[C@@H]3C2)nc1	-9.2%[230 µM]	i	8.3%[70.6 µM]	112µM*
C#C[C@H]1CN2CC[C@H]1C[C@@H]2CNC(=O)c1ccc(-c2ccccc2)cc1	89.1µM*	i	0.9%[70.6 µM]	112µM*
CCOC(=O)[C@H]1CN(C(=O)CCc2ccccc2)[C@]2(C)C(=O)N(CCOC)c3ccccc3[C@H]12	?	.	.	-18.2%[46.1 µM]
C=C[C@H]1CN2CC[C@H]1C[C@@H]2CNCc1cccc(Cl)c1	?	i	-13.7%[70.6 µM]	?
O=C(Nc1ccc2n(c1=O)C[C@H]1C[C@@H]2CN(Cc2ccc(F)cc2)C1)c1cccs1	25.1µM*	?	?	?
CC[C@H]1CN2CC[C@H]1C[C@@H]2CNC(=O)c1ccc2ccccc2c1	?	i	-12.0%[70.6 µM]	?
CCCNC(=O)OC[C@H]1C[C@@H]2CCN1C[C@@H]2c1cc(-c2ccccc2OC)nn1C	?	i	-1.2%[70.6 µM]	?
O=C1CC2CCN(Cc3cccc(Br)n3)CC2CCN1 (stereo not given)	i	.	.	i
Cc1nc(-c2cccs2)cc([C@H]2CN3CC[C@H]2C[C@@H]3CO)n1	-105.7%[172 µM]	i	2.2%[70.6 µM]	15.8µM*
COc1ccc(NC(=O)NC[C@H]2C[C@@H]3CCN2C[C@@H]3c2cc(-c3ccc(OC)c(OC)c3)nn2C)cc1	?	i	7.7%	?

Screening data as filed in PubChem.
